Assay results taken from PubChem BioAssay (NCATS).
Results filed as inconclusive are left out. A call without a number means that no potency is given here. The source made the active and inactive calls. Unless noted, calls come from the whole dose curve; as a rule, active = well fitted curve in the direction sought with a large enough effect; inconclusive = small, poorly fitted or top-dose-only effect, or another doubt; inactive = no such curve, though single readings can be large; an effect the other way counts as inactive or inconclusive.

Columns and labels:
[1] = Primary qHTS for inhibitors of La Crosse Virus (LACV) - induced cell death in SH-SY5Y cells (AID 1508616);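 note: top concentration of the series differs between compounds; higher means more rescue of cells from virus-induced death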
In short: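 Cytopathicity rescue screen: compounds pinned onto SH-SY5Y cells, which are then infected with LACV (MOI 0.01) and held 6 days at 37C. Percent activity is scaled between infected DMSO control and uninfected DMSO control.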

[2] = target: Calcium and integrin-binding protein 1 (Homo sapiens) (UniProt Q99828); test: Validation qHTS for Identification of Calcium Integrin Binding protein 1 (CIB1) Competitor (AID 1508618)
In short: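 Displacement of FITC-alphaIIb peptide (100 nM) from CIB1-GST (1 uM) is monitored by polarization in quantitative HTS format; buffer carries 5 mM CaCl2 and 125 mM NaCl at pH 7.4, incubations are at room temperature.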

[3] = target: Calcium and integrin-binding protein 1 (Homo sapiens) (UniProt Q99828); test: Primary qHTS for Identification of Calcium Integrin Binding Protein 1 (CIB1) Competitor (AID 1508620);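 note: GST tagged CIB1 binding a fluorescein labelled alphaIIb integrin peptide tracer; top concentration of the series differs between compounds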
In short: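 Fluorescence polarization competition: CIB1-GST (1 uM final) preincubated with compound 15 min at room temperature, then FITC-labeled alphaIIb peptide (100 nM final) added for another 15 min. Polarization read at Ex 480/Em 540.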

[4] = Primary qHTS for Vero E6 cytotoxicity: counterscreen for inhibitors of SARS-S pseudo-typed particle cell entry (AID 1479150; calls by dose curve)
[5] = Confirmatory qHTS for VERO E6 Cytotoxicity Assay: Counterscreen for SARS-CoV-2 CPE Assay (AID 1508605; calls by dose curve; note: series mostly up to about 20 µM; nearly all actives have a fitted effect of over 60% in size)

Calcium and integrin-binding protein 1 (Homo sapiens), sequence (Q99828 whole entry, looked up): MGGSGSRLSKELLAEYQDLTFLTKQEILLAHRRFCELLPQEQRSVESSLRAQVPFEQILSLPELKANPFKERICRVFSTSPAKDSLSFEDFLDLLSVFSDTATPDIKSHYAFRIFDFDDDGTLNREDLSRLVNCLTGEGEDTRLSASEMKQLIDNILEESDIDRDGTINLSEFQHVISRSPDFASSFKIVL

With `CC(O)(CS(=O)(=O)c1ccc(F)cc1)C(=O)Nc1ccc(C#N)c(C(F)(F)F)c1` (stereo unspecified) as the molecule, how does the Potency [1] read?
Its Potency is “inactive”.

What about the Potency [2] of the same molecule?
The Potency was “inactive”.

What about the Potency [3] of the same molecule?
The Potency was “inactive”.

With `N[C@@H](Cc1ccc(Oc2cc(I)c(O)c(I)c2)c(I)c1)C(=O)O` as the molecule, how does the Potency [1] read?
Its Potency is “inactive”.

With `COC[C@H]1OC(=O)c2coc3c2[C@@]1(C)C1=C(C3=O)C2CCC(=O)[C@@]2(C)C[C@H]1OC(C)=O` (stereo partly specified) as the molecule, how does the Potency [1] read?
The Potency was “inactive”.

What about the Potency [2] of the same molecule?
Its Potency is “inactive”.

Which Potency [4] does the source give for `OCCN1CCN(CCCN2c3ccccc3Sc3ccc(C(F)(F)F)cc32)CC1` here?
Its Potency is “inactive”.

With `CNCCC(Oc1ccc(C(F)(F)F)cc1)c1ccccc1` (stereo unspecified) as the molecule, how does the Potency [4] read?
Its Potency is “inactive”.

What about the Potency [5] of the same molecule?
Its Potency is “inactive”.

Which Potency [1] does the source give for `COc1ccccc1N1CCNCC1` here?
Its Potency is “inactive”.

What about the Potency [2] of the same molecule?
The Potency was “inactive”.

With `O=c1oc2ccccc2c(O)c1C(CC(O)c1ccc(-c2ccc(Br)cc2)cc1)c1ccccc1` (stereo unspecified) as the molecule, how does the Potency [1] read?
The Potency was “inactive”.

Which Potency [1] does the source give for `NN=C(N)N` here?
Its Potency is “inactive”.

What about the Potency [2] of the same molecule?
Its Potency is “inactive”.

What about the Potency [3] of the same molecule?
The Potency was “inactive”.

For `CC1(CN2CCC(n3c(=O)[nH]c4ccccc43)CC2)OCc2ccccc2-n2cccc21` (stereo unspecified), which Potency [5] is on record?
Its Potency is “inactive”.
